Experimental data reported in PubChem BioAssay (NCI).
About 79,000 compounds went through this panel and 15% of them were active in at least one assay; those are over-represented in the sample as a whole. Cut-off read from the data, not from the text of the source: active = growth inhibition above about 70%; inactive = the rest.

What was measured:
[1] = NCI Yeast Anticancer Drug Screen. Data for the rad50 strain (AID 155);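 note: 0% = growth of vehicle-only cultures of the same strain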; details: S. cerevisiae rad50 strain growth inhibition; at 50.0 µM; stronger effect = higher value
Method in brief: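 Vehicle-treated cultures provide the reference for the growth inhibition reported for compound-exposed, repair-deficient yeast.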

[2] = NCI Yeast Anticancer Drug Screen. Data for the mec2-1 strain (AID 157); details: S. cerevisiae mec2-1 strain, at 50.0 µM, stronger effect = higher value
Method in brief: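 Yeast mec2-1 mutant treated with compound. Readout: growth inhibition vs vehicle controls.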

[3] = NCI Yeast Anticancer Drug Screen. Data for the sgs1 mgt1 strain (AID 161);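 note: 0% = growth of cultures given vehicle only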; details: S. cerevisiae sgs1 mgt1 strain, at 50.0 µM, stronger effect = higher value
Method in brief: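 Mutant yeast exposed to compound; growth scored against vehicle-only wells.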

[4] = NCI Yeast Anticancer Drug Screen. Data for the cln2 rad14 strain (AID 165);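 note: 0% = growth equal to vehicle treated cultures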; details: S. cerevisiae cln2 rad14 strain, at 50.0 µM, stronger effect = higher value
Method in brief: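 cln2 rad14 yeast strain; compound exposure; growth inhibition read vs vehicle controls.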

[5] = NCI Yeast Anticancer Drug Screen. Data for the bub3 strain (AID 167); details: S. cerevisiae bub3 mutant strain, at 50.0 µM, stronger effect = higher value
Method in brief: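 Mutant yeast screening strain plus compound; vehicle-treated cultures serve as the 0% inhibition reference.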

[6] = NCI Yeast Anticancer Drug Screen. Data for the mlh1 rad18 strain (AID 175); details: S. cerevisiae mlh1 rad18 strain growth inhibition; at 50.0 µM; stronger effect = higher value
Method in brief: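 Yeast w/ defined DNA-repair lesions; compound exposure; growth vs vehicle controls → % inhibition.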

Measured: growth inhibition

CC1OC(CO)C2OC(C)OCC2O1 (stereo unspecified)
inactive: [1] -14.2% | [2] -13.9% | [3] -12.8% | [4] -18.1% | [5] 5.75% | [6] 3.95%

Cn1c(=O)c2c(nc(N(CCN(N=O)c3nc4c(c(=O)n(C)c(=O)n4C)n3C)N=O)n2C)n(C)c1=O
inactive: [1] -11% | [2] -4.35% | [3] -25.7% | [4] -0.3% | [5] -8.85% | [6] -0.65%

CCC1(CC)CC(=O)NC1=O
inactive: [1] -4.95% | [2] -11.6% | [3] -40.5% | [4] 1.5% | [5] -26% | [6] -11.1%

Nc1nc(C(=O)O)c(N=Nc2ccccc2)c(=O)[nH]1
inactive: [1] 31.1% | [2] -10.2% | [3] 7.35% | [4] 24.4% | [5] -16.1% | [6] -20.8%

NCCOCC(N)C(=O)O (stereo unspecified)
inactive: [1] -9.3% | [2] -14.4% | [3] -52.4% | [4] -27.1% | [5] -51% | [6] 8.4%

COC(=O)[C@@H]1[C@H]2C[C@@H]3c4[nH]c5ccccc5c4CCN3C[C@@H]2CC[C@@H]1O
inactive: [1] 1.5% | [2] -9.55% | [3] 13.9% | [4] 2.15% | [5] 5.45% | [6] 1.25%

Cc1cccc(-c2cc(=O)c3c(C)ccnc3[nH]2)c1
inactive: [1] 10.3% | [2] -1% | [3] -0.85% | [4] -4.5% | [5] -3.3% | [6] -12.9%

CC(=N/Nc1ccc([N+](=O)[O-])cc1[N+](=O)[O-])/C(C)=C/C1C=CCCC1(C)C (stereo unspecified)
inactive: [1] 21.2% | [2] -2.75% | [3] 8.5% | [4] 3% | [5] 16.1% | [6] 6.65%

Cc1cccc(C(C)C)c1NC(=O)C(=O)CC(=O)c1sc(Nc2ccccc2Cl)nc1C
inactive: [1] -40% | [2] -8.5% | [3] -0.45% | [4] -14.6% | [5] -30.1% | [6] 1.15%

COC1(OC)N=C(N)C2(C#N)/C(=N/N(C)C)CC(C)C12C#N (stereo unspecified)
inactive: [1] 11.9% | [2] 4.35% | [3] -18.4% | [4] -16.1% | [5] -22.8% | [6] -40.7%

[Cl][Pt+2][Cl].[NH-]C1CCC1[NH-] (stereo unspecified)
inactive: [1] 4.7% | [2] -9.3% | [3] -12% | [4] -24.4% | [5] -4.1% | [6] 10.5%

Cc1cc(N=Nc2cc(Br)cc(Br)c2)cc(C)c1N
inactive: [1] 10.8% | [2] 1.3% | [3] 18.1% | [4] -12.2% | [5] 3.55% | [6] 7.65%

Nc1ccc2c(c1)C(=O)N(OS(=O)(=O)c1ccccc1)C2=O
inactive: [1] 55% | [2] 39% | [3] 41.2% | [4] 41% | [5] 35% | [6] 47.2%

O=[N+]([O-])[C@@H]1C[C@@H]2C=C[C@H]1CC2
inactive: [1] 10.1% | [2] 0.2% | [3] 2.6% | [4] -1.3% | [5] 0.3% | [6] 0.15%

CCOc1nc(N)nc(C)c1N=Nc1ccccc1OC
inactive: [1] 12.7% | [2] 9.05% | [3] 14.4% | [4] 35.9% | [5] 11.5% | [6] 13.5%

S=C(N/N=C\c1ccccc1)Nc1ccccc1
inactive: [1] 6.65% | [2] -1.05% | [3] -8.2% | [4] 8.65% | [5] 10.8% | [6] 14.9%

CN(C)c1nc(=O)c2ccccc2o1
inactive: [1] -41% | [2] -14.1% | [3] -28.4% | [4] -36.5% | [5] -7.75% | [6] -5.05%

COC1(C)COC(C)(OC)CO1 (stereo unspecified)
inactive: [1] 34.3% | [2] 20.9% | [3] 24.1% | [4] 13.6% | [5] 12.8% | [6] 18.6%

O=C(O)CSc1ncnc2nc[nH]c12
inactive: [1] 1.6% | [2] -30.2% | [3] 1.9% | [4] 27.6% | [5] -5.25% | [6] -12.9%

Cc1cc2c(cc1C)NC(=O)CC(c1ccccc1)=N2
inactive: [1] 18% | [2] -7.8% | [3] 4.15% | [4] 3.3% | [5] 28.9% | [6] 10.8%

O=S(CCO)c1ccc(Cl)cc1 (stereo unspecified)
inactive: [1] -26.1% | [2] -20.1% | [3] -21.2% | [4] -55.5% | [5] 2.75% | [6] -23.9%

CCCC1(CC)COC(c2ccc(C)cc2)OC1 (stereo unspecified)
inactive: [1] 13.8% | [2] 0.9% | [3] -7.6% | [4] 5.85% | [5] 11.8% | [6] 3.35%

CCCNc1ccc2c(c1)C(O)c1ccccc1-2 (stereo unspecified)
inactive: [1] -4.65% | [2] -5.1% | [3] 5.35% | [4] 2.4% | [5] -4% | [6] -2.95%

OC1COCCC(O)(CNCc2ccccc2)C1O (stereo unspecified)
inactive: [1] 7.4% | [2] 16.6% | [3] -3.95% | [4] 8.15% | [5] -6.95% | [6] -9.1%

C[n+]1c(-c2ccc(/C=N/NC(=O)c3cc(O)c(C(=O)N/N=C/c4ccc(-c5cn6ccccc6[n+]5C)cc4)cc3O)cc2)cn2ccccc21
inactive: [1] -31% | [2] -13.5% | [3] -15.7% | [4] -39.5% | [5] -31.9% | [6] -10.5%

NCCO
inactive: [1] -1% | [2] 1.15% | [3] -11.8% | [4] -3.6% | [5] 13.2% | [6] -18.9%

CN(C)c1nc(Cl)nc2nc(Cl)[nH]c12
inactive: [1] -10.9% | [2] 3.15% | [3] 13.2% | [4] 0.8% | [5] -3.2% | [6] 11.9%

CCCCNc1ccc([N+](=O)[O-])cc1[N+](=O)[O-]
inactive: [1] 16.2% | [2] -15.4% | [3] 18.4% | [4] 6.55% | [5] 41.9% | [6] -0.6%

CN(C)C1=CC(=S)NC2CCCCC12 (stereo unspecified)
inactive: [1] 4.1% | [2] -4.7% | [3] 10.6% | [4] 2.05% | [5] -10.1% | [6] 22.1%

Cc1c2ccccc2nc(CS(=O)(=O)c2ccccc2)[n+]1[O-]
inactive: [1] -26.1% | [2] -13.2% | [3] -4.95% | [4] -60.5% | [5] -16.4% | [6] -6.1%

Cc1ccc(S(=O)(=O)Oc2nc3nc4ccccc4nc3nc2OS(=O)(=O)c2ccc(C)cc2)cc1
inactive: [1] -3.5% | [2] -2% | [3] 3.7% | [4] -10.5% | [5] 3.5% | [6] -3.95%

O=c1onc2n1-c1cc(Cl)ccc1C(=S)N1CSCC21 (stereo unspecified)
inactive: [1] 1% | [2] 8.15% | [3] 13.5% | [4] 5.4% | [5] 2.5% | [6] 11.6%

CC(C)NCc1ccccc1Sc1ccccc1CNC(C)C
inactive: [1] 22.1% | [2] 5.45% | [3] 12.1% | [4] 12.8% | [5] 11.4% | [6] 16.2%

Cc1nc(N)sc1C(=O)/C=C\c1ccc2c(c1)OCO2
inactive: [1] 21.4% | [2] -3.2% | [3] 23.4% | [4] 10.3% | [5] 5.2% | [6] 35.4%

C[C@H](N)C(=O)/C=C/c1ccccc1
inactive: [1] -18.8% | [2] -30.6% | [3] -6.05% | [4] 14.9% | [5] 8.8% | [6] -8.5%

N/C(=N\N=C\C1CC2C=CC1C2)NO (stereo unspecified)
inactive: [1] 5.3% | [2] -11.4% | [3] -9.8% | [4] -0.05% | [5] -16.6% | [6] -4.55%

Nc1cccc2c1C(=O)c1cccc(Nc3ccc4c(c3)C(=O)c3ccccc3C4=O)c1C2=O
inactive: [1] -2.95% | [2] -2.7% | [3] 5.55% | [4] 47.9% | [5] -14.2% | [6] 32.9%

NC1C(O)OCC(O)C1O (stereo unspecified)
inactive: [1] -0.35% | [2] 9.3% | [3] 10.2% | [4] 7.25% | [5] 19.4% | [6] 23.1%

O=S(=O)(c1ccccc1)N1CCCCC1
inactive: [1] -23.3% | [2] 5.05% | [3] 3.45% | [4] -33% | [5] 29.5% | [6] 25.6%

CNC(=O)OCCC(OC(=O)NC)C1CCC2C3CCC4CC(OC(=O)c5ccccc5)CCC4(C)C3CCC12C (stereo unspecified)
inactive: [1] 37% | [2] 1.7% | [3] 4.9% | [4] 23.3% | [5] -4% | [6] 8.8%

COc1cccc(NC(=O)C(=O)C2C=CCS2(=O)=O)c1 (stereo unspecified)
inactive: [1] 0.4% | [2] -0.65% | [3] -31.4% | [4] -6.6% | [5] -28.3% | [6] -13%
